NOD2 RIPK2 PPI: blocks binding of human NOD2 to RIPK2. O43353. CHO BLA complementation NOD2-RIPK2, CCF4 ratio. inhibition, % at 4.98 µM. 0.38% of 360,000 active. AID 624267; in the data active means inhibition above about 21%
TLR9-MyD88 inh: blocks human TLR9 binding to MyD88; Q9NR96+Q99836; CHO BLA complementation TLR9-MyD88, CCF4 FRET ratio; inhibition, % at 4.98 µM; 0.21% of 340,000 active; AID 504734;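 active means inhibition above the mean over all tested compounds plus 3 SD, cut at about 21% in these data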
rCAG RNA binder: molecules binding r(CAG) RNA repeats | r(CAG) RNA repeat, TO-PRO-1 dye displacement fluorescence | inhibition, % at 3 µM | 1.3% of 370,000 active | AID 651821;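 active means inhibition above the plate cutoff, the mean of all test compounds on that plate plus 3 SD, cut at about 35% in these data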;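 further: higher means more dye released from RNA so lower well fluorescence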
ABHD5 PLIN5 PPI: inhibitors of human ABHD5-perilipin-5 interaction; Q00G26+Q8WTS1; Split G. princeps luciferase complementation, luminescence, 4 h; inhibition, % at 4 µM; 0.78% of 360,000 active;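 active means inhibition above the mean inhibition across every tested compound plus 3 SD, cut at about 22% in these data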
Target sequence (Q00G26 whole entry, looked up): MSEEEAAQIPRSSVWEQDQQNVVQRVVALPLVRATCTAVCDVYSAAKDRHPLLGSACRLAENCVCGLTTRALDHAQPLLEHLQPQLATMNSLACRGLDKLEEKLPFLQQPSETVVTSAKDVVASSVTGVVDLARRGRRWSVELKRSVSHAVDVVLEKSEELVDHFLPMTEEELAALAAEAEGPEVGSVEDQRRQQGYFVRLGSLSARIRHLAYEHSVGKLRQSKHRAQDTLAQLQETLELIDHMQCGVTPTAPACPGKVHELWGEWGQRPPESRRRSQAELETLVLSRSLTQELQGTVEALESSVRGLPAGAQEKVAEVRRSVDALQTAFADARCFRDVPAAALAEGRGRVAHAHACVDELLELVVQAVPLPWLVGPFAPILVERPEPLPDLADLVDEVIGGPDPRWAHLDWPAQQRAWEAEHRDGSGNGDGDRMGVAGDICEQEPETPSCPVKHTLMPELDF
Target sequence (Q8WTS1 whole entry, looked up): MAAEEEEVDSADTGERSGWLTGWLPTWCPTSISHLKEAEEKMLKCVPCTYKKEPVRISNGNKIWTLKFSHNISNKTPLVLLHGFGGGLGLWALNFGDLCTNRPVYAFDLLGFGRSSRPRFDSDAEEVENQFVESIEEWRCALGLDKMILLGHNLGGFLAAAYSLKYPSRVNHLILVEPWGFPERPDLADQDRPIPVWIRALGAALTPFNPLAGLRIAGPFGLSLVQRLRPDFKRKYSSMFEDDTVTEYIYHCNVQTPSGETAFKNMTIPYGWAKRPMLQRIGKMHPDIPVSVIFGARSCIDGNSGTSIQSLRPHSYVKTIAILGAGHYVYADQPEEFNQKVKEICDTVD
PRMT1 inh: blocks human protein arginine methyltransferase 1. 1.3% of 370,000 active. AID 652257. recombinant PRMT1, activity-based probe fluorescence polarization. inhibition, % at 2.79 µM. Q99873;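 active means inhibition above about 21% made by adding two undisclosed values, limit read from the data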
TLR4-MyD88 BLA: inhibitors of human TLR4-MyD88 binding; 0.18% of 200,000 active; O00206+Q99836; inhibition, % at 8.4 µM; AID 861; HeLa CL3-4 TLR4/MyD88 BLA complementation, FRET ratio; in the data active means inhibition above about 25%
NOD2-RIPK2 conf: confirmation of human NOD2-RIPK2 interaction inhibitors; inhibition, % at 4.98 µM; 70% of 1,200 active; CHO cells, NOD2-RIPK2 BLA complementation, CCF4 FRET; shares compounds with NOD2 RIPK2 PPI;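 active means mean inhibition across replicates above a set limit taken from the earlier primary screen, cut at about 21% in these data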
BLA counter: counter-screen for NOD2-RIPK2 interaction inhibitors: BLA reporter | 57% of 1,200 active | inhibition, % at 4.98 µM | shares compounds with NOD2 RIPK2 PPI | AID 624371 | CHO BLA reporter, CCF4 FRET ratio, counterscreen;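 active means mean inhibition above the low-control mean inhibition plus three low-control SD, cut at about 11% in these data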
A number is an active result; i = inactive; nt = no result given; + = active, no number. This is a sample that favours compounds with a hit; in the whole collection about 3.3% have one here.

SMILES	NOD2 RIPK2 PPI	TLR9-MyD88 inh	rCAG RNA binder	ABHD5 PLIN5 PPI	PRMT1 inh	TLR4-MyD88 BLA	NOD2-RIPK2 conf	BLA counter
CC(C)(C)NC(=O)C(c1ccc(-c2ccccc2)cc1)n1c(=O)c(-c2cc3ccccc3[nH]2)nc2ccccc21 (centres undefined)	40	nt	i	i	i	nt	34	63
CC[n+]1c(/C=C/Nc2ccccc2)sc2ccccc21	i	i	i	i	i	i	nt	nt
Cc1ccccc1CN(C)CCS(=O)(=O)c1cc(Cl)ccc1Cl	27.9	i	i	22.6	i	nt	i	i
COc1ccc(Nc2nc3cc(C)ccc3cc2C#N)cc1	21	i	i	i	i	nt	i	17
c1ccc(N=Nc2cn[nH]c2-c2ccco2)cc1	i	i	i	i	i	i	nt	nt
Nc1nc(O)c(N=Nc2ccc(S(N)(=O)=O)cc2)c(=O)[nH]1	nt	nt	i	nt	i	nt	nt	nt
COc1ccc(C2CC(c3c(O)cc(C)oc3=O)=NCCS2)c(OC)c1 (centres undefined)	23	i	nt	i	nt	i	i	i
CN(CC(=O)Nc1ccccc1Br)C(=O)CNC(=O)Cc1cccc2ccccc12	i	i	i	i	i	nt	nt	nt
Cc1ccc(NS(=O)(=O)c2ccc(-c3cnc(C4CC4)o3)cc2)cc1	i	i	i	i	i	nt	nt	nt
O=[N+]([O-])c1ccc(C(=S)N2CCCC2)cc1	i	i	i	i	i	i	nt	nt
CCNC(=O)N(C)c1c(CC)nc2ccc(C(=O)N3CCN(C(=O)c4ccco4)CC3)cn12	i	nt	i	i	i	nt	nt	nt
OC(CNCCc1ccc(C(F)(F)F)cc1)COC(c1ccccc1)c1ccccc1 (centres undefined)	i	i	i	i	i	nt	nt	nt
Cc1cccc(C)c1NC(=O)C(c1ccc(-c2ccccc2)cc1)n1c(=O)c(-c2cc3ccccc3[nH]2)nc2ccccc21 (centres undefined)	42	nt	i	i	i	nt	39	66
C[C@H](NC(=O)N1CCn2c1nc1ccccc12)C(=O)N1CCCCC1	21	i	i	i	i	nt	i	i
CC(C)(C)NC(=O)C(c1ccc(C#N)cc1)n1c(=O)c(-c2cc3ccccc3[nH]2)nc2ccccc21 (centres undefined)	54	nt	i	i	i	nt	51	70
COc1ccc(O)c(/C=N/NC(=S)NCCc2ccccc2)c1	26	i	i	i	i	nt	29	23
O=C(NC1CCCCC1)C(C1CC1)n1c(=O)c(-c2cc3ccccc3[nH]2)nc2ccccc21 (centres undefined)	44.0	nt	i	i	i	nt	38.3	63.7
CC(=O)/C=C\c1ccccc1OC(=O)c1cc2ccccc2oc1=O	i	i	i	i	i	nt	nt	nt
COCCCNc1c2c3c(cccc3[nH]c1=O)C(=O)c1ccccc1-2	32	i	i	i	+	i	37	41
Cc1ccc(N(CC(=O)N2CCN(Cc3ccccc3)CC2)S(C)(=O)=O)cc1C	i	i	i	i	i	nt	nt	nt
COc1cc(/C=C2\SC(=S)N(Nc3ccccc3)C2=O)cc(OC)c1OC	i	i	i	i	i	i	nt	nt
CC(C)(C)NC(=O)C(c1ccc(C(F)(F)F)cc1)n1c(=O)c(-c2cc3ccccc3[nH]2)nc2ccccc21 (centres undefined)	45	nt	i	i	i	nt	41	66
S=C(c1ccc(Cl)cc1)N1CCN(Cc2ccccc2)CC1	i	i	i	i	i	i	nt	nt
CC(C)NC(=O)N[C@H]1CC[C@H](CC(=O)NCc2ccc(Oc3ccccc3)cc2)O[C@@H]1CO	i	nt	i	i	i	nt	nt	nt
COc1cccc(CN2CC(C(=O)NC3CCCCCC3)CCC2=O)c1 (centres undefined)	i	i	i	i	i	nt	nt	nt
SMILES	NOD2 RIPK2 PPI	TLR9-MyD88 inh	rCAG RNA binder	ABHD5 PLIN5 PPI	PRMT1 inh	TLR4-MyD88 BLA	NOD2-RIPK2 conf	BLA counter
Fc1ccc(/C=C2\CCCC3=C2Nc2ncnn2C3c2ccc(F)cc2)cc1 (centres undefined)	25.8	i	i	i	i	i	i	13.9
CCCCn1c(N)c(N(Cc2ccccc2OC)C(=O)C(C)C)c(=O)[nH]c1=O	i	i	i	i	i	nt	nt	nt
Cc1cccc(C)c1N1CCN(C(c2cc3ccccc3o2)c2nnnn2C(C)(C)C)CC1 (centres undefined)	21	nt	nt	i	nt	nt	i	i
Cc1ccccc1NC(=O)C1C2CC/C=C\CCC21 (centres undefined)	27	i	i	i	i	i	i	i
COc1ccc(N=c2ssnc2Cl)cc1	i	i	nt	i	nt	i	nt	nt
COc1ccc(OC)c2sc(N(CCCN(C)C)C(=O)CCS(=O)(=O)c3ccccc3)nc12	41	i	i	39	i	nt	54	i
O=[N+]([O-])c1ccc(N/N=C/c2ccccc2O)cc1	27	i	i	i	i	nt	38	35
COc1ccc(OCCN2CCC(C(=O)NC(c3ccc(C)cc3)c3ccccn3)CC2)cc1 (centres undefined)	21	nt	i	i	i	nt	i	i
COC(=O)c1cccc(-n2sc3ccccc3c2=O)c1	40	i	i	91	98	nt	36	13
O=Cc1sc(N2CCOCC2)nc1-c1ccccc1	nt	nt	nt	nt	nt	i	nt	nt
COC(=O)CCCCCN1C(=O)NC(C2CC2)C(C(=O)OCc2ccccc2)=C1C (centres undefined)	i	i	i	i	i	nt	nt	nt
COc1ccc(CNC(=O)CN(Cc2ccc(F)cc2)C(=O)c2csnn2)cc1	i	i	i	i	i	i	nt	nt
CCN(Cc1ccccc1)CC(O)COC(c1ccc(OC)cc1)c1ccc(OC)cc1 (centres undefined)	i	i	i	i	i	nt	nt	nt
CCCC(/C=C/c1ccc(OC(C)=O)cc1)=C1/c2ccccc2C(=O)N1c1ccccc1	25	i	i	i	i	nt	i	28
O=C(NCc1ccccc1)C(c1cc2ccccc2o1)n1c(=O)c(-c2cc3ccccc3[nH]2)nc2ccccc21 (centres undefined)	50.6	nt	i	i	i	nt	46.3	67.3
O=C(c1ccccc1)N1CCN(S(=O)(=O)c2ccccc2)CC1	31	i	i	i	i	nt	i	i
COC(=O)c1cc(NC(=O)c2ccccc2)c(=O)oc1C	i	i	i	i	i	i	nt	nt
COc1cc(CC(=O)NCC(C)(C)N2CCOCC2)cc(OC)c1OC	38.4	i	i	i	i	nt	i	i
Cc1ccc2c(c1)N(CCCC(=O)N(C)Cc1ccc(F)cc1)C(=O)CO2	nt	nt	i	nt	i	nt	nt	nt
COc1ccc(C(=O)c2ccc(N3CCN(C(=O)c4ccc(F)cc4)CC3)c(F)c2)cc1Br	i	i	i	i	i	i	nt	nt
Cc1[nH]n(-c2ccccc2)c(=O)c1C=Nc1cccc2cccnc12	32	i	i	i	i	i	35	32

Assay outcomes deposited in PubChem by The Scripps Research Institute Molecular Screening Center.
